Data as given in PubChem BioAssay AID651965 (National Center for Advancing Translational Sciences (NCATS), 2013).
The campaign covered roughly 340,000 compounds. About 6,400 (1.9%) were called active. A call without a number means that no potency is given here. About 4% were inconclusive and are not listed. Calls follow the shape of the dose curve; as a rule, active = well fitted falling curve with a large enough effect; inconclusive = small, poorly fitted or top-dose-only effect; inactive = no such curve, though single readings can be large or run the other way. The full list was thinned out, with actives kept by preference.

Target: ATP-dependent Clp protease proteolytic subunit (Bacillus subtilis (strain 168)) (UniProt P80244)
Sequence (P80244 whole entry, looked up): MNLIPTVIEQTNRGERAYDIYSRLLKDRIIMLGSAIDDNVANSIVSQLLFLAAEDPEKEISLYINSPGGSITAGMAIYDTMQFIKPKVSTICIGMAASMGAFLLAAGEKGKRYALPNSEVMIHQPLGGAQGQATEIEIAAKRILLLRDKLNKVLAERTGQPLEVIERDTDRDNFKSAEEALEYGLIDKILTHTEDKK
Test: qHTS Assay for Activators of ClpP; also: the source files actives as falling curves though it sought activators and does not explain the sign; nearly all actives have a fitted effect of over 65% in size
Details: purified B. subtilis ClpP, FRET peptide cleavage, 20 min; series mostly up to 57.5 µM
Outline: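 Buffer: 100 mM Tris/HCl pH8, 100 mM KCl, 0.05% low protease BSA, 2.5% glycerol, 0.01% Tween-20. ClpP 10 microg/mL final; 20 min RT; delta FRET normalized to ADEP and DMSO controls.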
Potency is read from the fitted curve at half-maximal effect.

SMILES | Potency
Cc1nc2c(c(C)nn2-c2ccccc2)c(C)c1C | inactive
Cc1cc2cc3n(c2nn1)N=C(Cl)CC3 | inactive
Cc1cc(C)n2nc(C(=O)OCC(=O)N(CCC#N)c3ccc(F)cc3)nc2n1 | inactive
Cc1nc2sccn2c(=O)c1S(=O)(=O)NCCc1ccccc1 | inactive
Cc1ccc(CN(Cc2cccnc2)C(=S)Nc2cccc(Cl)c2C)cc1 | inactive
CCS(=O)(=O)Nc1cccc(-c2cc(-c3ccccc3)c3cc(C)ccc3n2)c1 | 31.6 µM (active)
CC1=CC(C)(C)Nc2ccc(OC(=O)C(Cc3ccccc3)N3C(=O)C4CCCCC4C3=O)cc21 (stereo unspecified) | 31.6 µM (active)
CC(C)(C)c1ccc(S(=O)(=O)NC(=O)C2(C)CCN2C(=O)CC2CC2)cc1 (stereo unspecified) | inactive
CN(C)c1ccc(C=Nc2ccc(/C=C/c3ccnc4ccccc34)cc2)cc1 | inactive
CCCCc1nc2ccc(F)cc2cc1C | inactive
O=C(C[n+]1ccncc1)c1ccc2c(c1)CCCC2 | inactive
CC(=O)Nc1cccc(-c2cc(NC(C)=O)c3ncc(-c4ccccc4)n3c2)c1 | inactive
Cc1cc(=O)oc2cc(OC(C)C(=O)Nc3ccc(N4CCOCC4)cc3)ccc12 (stereo unspecified) | inactive
O=C1NC[C@H](CCCCN2C[C@H](Cc3ccccc3)N(Cc3ccccc3)C(=O)C2=O)N(CCc2ccc(O)cc2)C1=O | inactive
CCOC(=O)c1cc(-c2sc(NC(=O)c3ccccc3)nc2C)n(CCO)n1 | inactive
C=CCn1c(-c2sc(-c3ccccc3)nc2C)n[nH]c1=S | inactive
O=[N+]([O-])c1ccc(N/N=C2/CCCCC2c2ccccn2)c([N+](=O)[O-])c1 (stereo unspecified) | inactive
CCOC(=O)C1(C(F)(F)F)N=C(N(C)C)OC(N(C)C)=N1 | 15.8 µM (active)
O=C(O)Cc1ccc(NC(=O)Nc2cccc3ccccc23)cc1 | inactive
Cc1cccc(Cn2c(=O)n(CCC(=O)NCCc3ccc(Cl)cc3)c(=O)c3sccc32)c1 | inactive
CCOC(=O)C1CCCN(C(=O)c2cc(-c3cccs3)oc2C)CC1 (stereo unspecified) | inactive
Cc1cc(=O)oc2cc(NC(=O)C3CC(=O)N(Cc4ccccc4)C3)ccc12 (stereo unspecified) | inactive
C=CCn1c(SCn2nnc3ccccc3c2=O)nnc1-c1ccc(Cl)cc1 | inactive
Cc1ccc(C(=O)COc2cccc(NC(=O)c3ccco3)c2)cc1 | 15.8 µM (active)
CN(C)Cc1cn(-c2ccccc2)nc1-c1ccccc1 | inactive
CCOc1ccc(CNC(=O)C2CCC(=O)N2C2CCCC2)cc1OC (stereo unspecified) | inactive

SMILES | Potency
O=C1c2ccccc2C(=O)N1c1cccc2ccccc12 | 7.94 µM (active)
CC1(Oc2ccc(Cl)cc2)CCN(Cc2csc3ccccc23)C1 (stereo unspecified) | inactive
O=C(Nc1ccccc1)c1ccccc1OCc1ccccc1 | inactive
Fc1ccc2[nH]c3c(N4CCN(Cc5ccc6c(c5)OCO6)CC4)ncnc3c2c1 | inactive
CCOC(=O)c1[nH]c2ccc(OC)cc2c1NC(=O)CCN1CCN(Cc2ccccc2)CC1 | 31.6 µM (active)
COc1ccc(NC(=O)c2ccco2)cc1NC(=O)COc1ccc(C)c(C)c1 | inactive
CCCCN(CCCNC(=O)c1cc(Nc2ccccc2OC)nc2ccccc12)c1ccccc1 | 17.8 µM (active)
NC(=S)NN=Cc1ccc(OC(=O)COc2cc(Cl)c(Cl)cc2Cl)cn1 | inactive
Cc1ccc(NC(=S)NC(=O)/C=C/c2ccc(Cl)cc2)cc1 | inactive
CCC1OC(C2CC2)CC2=C1C(=O)OC(C)(C)O2 (stereo unspecified) | inactive
COc1ccc(CCc2nc(-c3cccs3)no2)cc1 | inactive
CCN(CC)c1nn2c(=O)c(C(=O)NCCc3ccccc3)cnc2s1 | 28.2 µM (active)
CCc1nc2ccc(C(=O)N3CCN(c4cccc(Cl)c4)CC3)cc2nc1CC | inactive
O=C(Nc1cccc(C(=O)O)c1)/C(=C\c1ccccc1)NC(=O)c1ccc(Br)o1 | inactive
COc1ccc(OCCCCN2CCC(C)CC2)cc1 | inactive
Cc1ccc([C@H]2N[C@]3(CCCN(CC4CCCCC4)C3=O)[C@H]3C(=O)N(Cc4ccccc4)C(=O)[C@@H]23)cc1 | inactive
O=S(=O)(c1ccc(Cl)cc1)c1nnn2c1nc(NC1CCCC1)c1sccc12 | 25.1 µM (active)
C[C@H](NC(=O)[C@@H]1CCCN1C(=O)[C@@H]1CCCN1C(=O)c1ccccc1)c1ccccc1 | inactive
Cc1ccnc(NC(=O)c2ccoc2C)c1 | inactive
CCn1c2ccccc2c2cc(NC(=O)C/C(C)=N/NC(=O)c3ccccc3N)ccc21 | 14.1 µM (active)
O=C(C(=O)N1CCN(c2ccccc2)CC1)c1ccc2c(c1)OCO2 | inactive
COc1ccc(C(C)(O)c2nc(-c3ccc(C)c(C)c3)cs2)cc1 (stereo unspecified) | inactive
CCOc1ccccc1Nc1ccc(C(=O)O)cc1[N+](=O)[O-] | inactive
COc1ccc2[nH]c3c(=O)n(Cc4ccco4)cnc3c2c1 | 25.1 µM (active)
COc1ccc(/C=N/NC(=O)c2ccc(Cl)cc2)cc1COC(C)=O | 25.1 µM (active)
CCCCCC(=O)N1CCN(S(=O)(=O)c2ccc3c(c2)OCCCO3)CC1 | 28.2 µM (active)

SMILES | Potency
CCCn1c(=O)c(C(=O)Nc2cc(C)ccn2)c(O)c2ccccc21 | inactive
CC(C(=O)O)N1C(=O)c2cccc3cccc1c23 (stereo unspecified) | inactive
COc1ccc(C(O)c2nc(-c3ccc4c(c3)OCO4)cs2)cc1 (stereo unspecified) | inactive
O=C(CSc1nnc(-c2ccc(NS(=O)(=O)c3ccccc3)cc2)o1)NCC1CCCO1 (stereo unspecified) | inactive
CCOC(=O)C1(C)CCCN(C(=O)c2cccc(Cl)c2)C1 (stereo unspecified) | inactive
CC1=C(C)CC2C(=O)N(c3cccc4ccccc34)C(=O)C2C1 (stereo unspecified) | inactive
CC(=O)NC(c1ccccc1)c1nc(-c2cccc(C(C)C)c2)cs1 (stereo unspecified) | inactive
Cc1cccc(N2CCN(C(=O)c3cnn4c(C(F)F)cc(-c5ccccc5)nc34)CC2)c1C | inactive
COc1ccc2c(c1)C(=O)Nc1cc(Cl)ccc1N2 | 28.2 µM (active)
COCCCn1c(CCC(=O)O)ccc1-c1ccc(F)cc1 | 31.6 µM (active)
O=C(NC(c1ccc(Cl)cc1)c1cnccn1)C1CCN(Cc2ccc(Cl)cc2)CC1 (stereo unspecified) | inactive
CCCc1nc2sc3c(c2c(=O)n1NC(=O)CCCl)CCCC3 | inactive
COc1ccc(CC(=O)Nc2ccc(-c3nnc(-c4ccccc4)o3)cc2)cc1 | 7.08 µM (active)
C=C1C=C(C)n2ncc(C(=O)Nc3ccccc3O)c2N1 | inactive
COc1cc2[nH]c(=O)n(Cc3ccc(C(=O)NC4CCN(Cc5ccccc5)CC4)cc3)c(=O)c2cc1OC | inactive
Cc1noc(C)c1-c1ccc(C(=O)NCc2ccncc2)c2occc12 | inactive
Cc1nn(CC(=O)NCC2CCCO2)c(=O)c2cc3ccccc3n12 (stereo unspecified) | inactive
CC(C)(C(=O)N1CCC1(C)C(=O)NS(=O)(=O)c1ccc(Br)cc1)c1ccccc1 (stereo unspecified) | inactive
CC(C)(C)OC(=O)N(Cc1ccccc1)Cc1ccc(OCc2cccc(NC(=O)c3ccccc3)c2)cc1 | inactive
COc1ccc(Nc2cc(C(=O)NCCCN(C)c3ccccc3)c3ccccc3n2)c(OC)c1 | inactive
COc1cccc(-c2cnc3c(NC(C)=O)cc(-c4cc(F)ccc4OC)cn23)c1 | inactive
O=C1CC(c2ccccc2)CC2=C1C(c1ccco1)n1nc(C(F)(F)F)nc1N2 (stereo unspecified) | inactive
Cc1cccc(NC(=S)Nc2ccc3cn[nH]c3c2)c1 | 22.4 µM (active)
CN(C(=O)COC(=O)Cc1ccccc1[N+](=O)[O-])C1CCS(=O)(=O)C1 (stereo unspecified) | inactive
O=S(=O)(NCCc1ccc(Cl)cc1)c1cccs1 | inactive
Cc1ccc(S(=O)(=O)N2CCN(c3nc(-n4cnc5ccccc54)nc4ccccc34)CC2)cc1 | inactive

SMILES | Potency
COc1cc(C(O)c2nc(-c3cnn(C)c3)cs2)ccc1F (stereo unspecified) | inactive
COc1ccc(CCNC(=O)COc2ccc3c(c2)OCO3)cc1 | inactive
C[C@@H]1CN([C@H](C)CO)C(=O)c2cc(-c3ccc(F)cc3)cnc2O[C@H]1CN(C)C(=O)c1ccc(F)cc1 | inactive
CC(=O)C1=C(O)C(=O)N(c2ccc(S(N)(=O)=O)cc2)C1c1ccccc1F (stereo unspecified) | 25.1 µM (active)
CC1Cc2[nH][nH]c(=O)c2C(C2CC2)O1 (stereo unspecified) | inactive
CCN1CCCC1Cn1cnc2c([nH]c3cc(OC)ccc32)c1=O (stereo unspecified) | inactive
CCOc1n[nH]c(-c2ccccc2)n1 | inactive
CCOc1cc(-c2cc(-c3ccc(OC)cc3)nc(N)c2C#N)ccc1O | inactive
COCCn1c(=S)[nH]c2cc(C(=O)NCCc3ccc(OC)c(OC)c3)ccc2c1=O | inactive
Cc1cccc(C(=O)Nc2ccc3c(c2)C(=O)N(CC(C)C)C3=O)c1 | inactive
O=C(Nc1cccc(-c2nnc(-c3ccccc3)o2)c1)C1CCCO1 (stereo unspecified) | inactive
CN1C(=O)c2ccc(C(=O)Nc3ccc(Br)cn3)cc2C1=O | inactive
CN(CCOc1ccccc1)C(=O)c1cc(-c2ccco2)nc2ccccc12 | inactive
Cn1c(-c2ccc(C(=O)c3ccccc3)s2)nc2ccccc21 | 20 µM (active)
O=C(O)c1ccc(Cn2c(SCc3ccc(F)cc3)nc3ccncc32)cc1 | inactive
COc1cccc(NC(=O)CN2CCN(c3nc(-c4cccc(OC)c4)cs3)CC2)c1 | 17.8 µM (active)
COc1cccc(NC(=O)CN2CCN(CC(=O)Nc3ccccc3Cl)CC2)c1 | inactive
CC1(C(=O)NS(=O)(=O)c2ccccc2)CCN1C(=O)c1ccccc1 (stereo unspecified) | inactive
NCCCCC(C(=O)O)N(C(=O)OCc1ccccc1)C(=O)OCc1ccccc1 (stereo unspecified) | inactive
O=C1c2cccc(OCC(=O)N3N=C(c4cccs4)CC3c3ccc(F)cc3)c2CCN1Cc1ccccc1 (stereo unspecified) | 15.8 µM (active)
CC(=O)Nc1cccc(-c2ccnc3c2CC(C)(C(=O)NCc2ccccc2)O3)c1 (stereo unspecified) | inactive
CCOc1ccc(NC(=O)CSc2nnc3c(n2)[nH]c2ccc(S(=O)(=O)N4CCOCC4)cc23)cc1 | inactive
Cc1ccc(Cc2c(-c3ccc(C)cc3)nc3c4ccccc4ccn23)cc1 | inactive
